Measurements reported in PubChem BioAssay (EPA / NIEHS).
Results filed as inconclusive are left out. The source made the active and inactive calls. Rule for the calls, unless noted: active = hit-call score of the fitted dose curve at least 0.9, where 1 is the maximum; inactive = score below 0.9.

Columns and labels:
[1] = biological target: Nuclear respiratory factor 1 (Homo sapiens) (UniProt Q16656); assay: ATG_NRF1_CIS: Attagene CIS-FACTORIAL HepG2 Assay for human Nuclear Respiratory Factor 1 (NRF1) Orphan Gene (AID 2282987); details: HepG2 NRF1 cis-element reporter, Attagene multiplex; actives raise or lower the signal
Sequence of Nuclear respiratory factor 1 (Homo sapiens) (Q16656 whole entry, looked up): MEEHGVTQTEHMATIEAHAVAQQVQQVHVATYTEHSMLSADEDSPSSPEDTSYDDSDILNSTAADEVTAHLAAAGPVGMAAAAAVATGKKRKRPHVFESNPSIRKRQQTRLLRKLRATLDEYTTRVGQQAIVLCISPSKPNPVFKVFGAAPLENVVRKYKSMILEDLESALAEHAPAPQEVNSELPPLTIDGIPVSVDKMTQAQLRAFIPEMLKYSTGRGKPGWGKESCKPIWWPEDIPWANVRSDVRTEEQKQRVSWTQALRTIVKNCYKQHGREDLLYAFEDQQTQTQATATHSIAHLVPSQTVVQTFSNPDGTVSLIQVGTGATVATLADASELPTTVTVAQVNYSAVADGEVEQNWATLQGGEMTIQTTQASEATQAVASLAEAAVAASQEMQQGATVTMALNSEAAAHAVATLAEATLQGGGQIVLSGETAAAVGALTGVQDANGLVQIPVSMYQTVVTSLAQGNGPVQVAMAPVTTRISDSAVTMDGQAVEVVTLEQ
Summary of the method: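 Human hepatoma HepG2 cells carrying transfected promoter-regulated reporter units were incubated with test chemicals for 24 h. Reporter transcripts were measured by RT-PCR plus capillary electrophoresis, and endpoints derived by bidirectional fitting with DMSO as baseline.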

[2] = ATG_NFI_CIS: Attagene CIS-FACTORIAL HepG2 Assay for human Nuclear Factor I (NFI) (AID 2282989); details: HepG2 cis-regulatory reporter, NFI response element transcription; actives raise or lower the signal
Summary of the method: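 Endogenous TF activity in HepG2 cells transiently transfected with cis-element-driven multiplexed reporter units, read 24 h after dosing. Reporter mRNA quantified by RT-PCR, 6-FAM labelling, HpaI digestion and capillary electrophoresis; bidirectional fit versus DMSO.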

[3] = biological target: Myc proto-oncogene protein (Homo sapiens) (UniProt P01106); assay: ATG_Myc_CIS: Attagene CIS-FACTORIAL HepG2 Assay for human Myelocytomatosis (Myc) Proto-Oncogene Transcription Factor (AID 2282990); details: HepG2, Attagene cis-reporter transcription factor activity; actives raise or lower the signal
Sequence of Myc proto-oncogene protein (Homo sapiens) (P01106 whole entry, looked up): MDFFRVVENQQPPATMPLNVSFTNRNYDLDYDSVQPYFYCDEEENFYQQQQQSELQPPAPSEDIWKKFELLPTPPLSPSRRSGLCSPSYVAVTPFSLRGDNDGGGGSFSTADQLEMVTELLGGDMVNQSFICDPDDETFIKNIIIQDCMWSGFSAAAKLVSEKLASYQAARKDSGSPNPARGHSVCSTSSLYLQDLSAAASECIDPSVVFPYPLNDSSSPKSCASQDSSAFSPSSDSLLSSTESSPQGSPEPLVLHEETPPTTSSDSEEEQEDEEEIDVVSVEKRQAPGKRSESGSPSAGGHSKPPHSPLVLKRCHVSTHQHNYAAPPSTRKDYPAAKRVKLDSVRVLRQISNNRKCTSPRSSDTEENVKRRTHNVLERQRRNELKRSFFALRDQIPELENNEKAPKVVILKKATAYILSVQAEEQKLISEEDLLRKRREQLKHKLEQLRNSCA
Summary of the method: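 Multiplexed cis-reporter transcription in HepG2 cells after 24 h chemical treatment. Reporter mRNA measured by RT-PCR and capillary electrophoresis fluorescence; activity fitted bidirectionally against DMSO control.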

[4] = ATG_NF_kB_CIS: Attagene CIS-FACTORIAL HepG2 Assay for human Nuclear Factor Kappa B (NF-kB) (AID 2282991); details: HepG2 Attagene cis-factorial NF-kB reporter mRNA; actives raise or lower the signal
Summary of the method: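 Multiplexed cis-reporter assay in transiently transfected HepG2. 24 h treatment; RNA isolated, RT-PCR, labelled fragments resolved by CE. DMSO baseline.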

[5] = ATG_NRF2_ARE_CIS: Attagene CIS-FACTORIAL HepG2 Assay for human Nuclear Factor Erythroid 2 Related Factor 2 (NFR2) response to Antioxidant Response Elements (ARE) (AID 2282992); details: HepG2 Attagene ARE/NRF2 reporter, transcription factor activity; actives raise or lower the signal
Summary of the method: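 Transient MRTU transfection of HepG2; 24 h compound exposure; TriZol RNA, RT with oligo(dT), PCR, 6-FAM primer extension, HpaI cut, CE. Bidirectional fit vs DMSO.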

[6] = ATG_Oct_MLP_CIS: Attagene CIS-FACTORIAL HepG2 Assay for human Octamer-Binding Transcription Factor (Oct) (AID 2282993); details: HepG2 Attagene cis-factorial Oct reporter, mRNA; actives raise or lower the signal
Summary of the method: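 HepG2 cells transiently transfected with cis-element-driven reporter transcription units (endogenous TF activity); 24 h compound exposure. Reporter mRNA quantified by RT-PCR, 6-FAM labelling, HpaI digestion and capillary electrophoresis; bidirectional fit versus DMSO baseline.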

[7] = biological target: Cellular tumor antigen p53 (Homo sapiens) (UniProt P04637); assay: ATG_p53_CIS: Attagene CIS-FACTORIAL HepG2 Assay for human p53 Transcription Factor (AID 2282994); details: HepG2 p53 cis-element reporter, Attagene mRNA; actives raise or lower the signal
Sequence of Cellular tumor antigen p53 (Homo sapiens) (P04637 whole entry, looked up): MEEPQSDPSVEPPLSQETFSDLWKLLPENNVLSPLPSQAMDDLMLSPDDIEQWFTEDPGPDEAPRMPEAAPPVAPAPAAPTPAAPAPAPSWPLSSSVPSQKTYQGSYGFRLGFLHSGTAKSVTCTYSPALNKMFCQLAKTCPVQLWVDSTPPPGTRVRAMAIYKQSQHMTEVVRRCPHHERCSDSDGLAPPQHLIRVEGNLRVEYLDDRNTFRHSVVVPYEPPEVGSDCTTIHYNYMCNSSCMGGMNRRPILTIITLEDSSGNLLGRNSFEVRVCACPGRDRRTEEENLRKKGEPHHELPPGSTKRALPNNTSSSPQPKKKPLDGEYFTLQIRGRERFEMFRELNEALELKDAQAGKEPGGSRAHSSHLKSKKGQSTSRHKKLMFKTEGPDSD
Summary of the method: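 HepG2, transient MRTU transfection (cis promoter elements, endogenous TFs); 24 h dosing; RNA isolation, RT-PCR, 6-FAM primer extension, HpaI digest, CE fluorescence; bidirectional fit vs DMSO.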

[8] = BSK_3C_TissueFactor: BioMAP Diversity Plus: 3C Assay for Tissue Factor Biomarker Activity (AID 2282997); details: BioMAP 3C HUVEC, tissue factor biomarker readout; actives raise or lower the signal
Summary of the method: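 ELISA read-out of Tissue Factor levels on human umbilical vein endothelium collected 24 h after chemical dosing. Gain or loss of signal was fitted relative to DMSO.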

[9] = BSK_3C_uPAR: BioMAP Diversity Plus: 3C Assay for Urokinase-type plasminogen activator receptor (uPAR) Biomarker Activity (AID 2282998); details: BioMAP 3C HUVEC, uPAR biomarker ELISA; actives raise or lower the signal
Summary of the method: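 Primary human umbilical vein endothelial cells, 3C system; surface uPAR measured by ELISA 24 h after dosing. Cytotoxicity via SRB total protein in parallel cultures; bidirectional fit against DMSO.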

[10] = BSK_3C_VCAM1: BioMAP Diversity Plus: 3C Assay for Vascular cell adhesion molecule 1 (VCAM1) Biomarker Activity (AID 2282999); details: BioMAP 3C HUVEC, VCAM1 ELISA, cytokine-stimulated; actives raise or lower the signal
Summary of the method: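 Human umbilical vein endothelial cells were dosed with compound for 24 h, after which cell-surface VCAM-1 was quantified by ELISA. Bidirectional curve fitting used DMSO as negative control and activity baseline.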

[11] = read-out: Intercellular Adhesion Molecule 1 (ICAM1), ICAM1 (gene 3383); assay: BSK_3C_ICAM1: BioMAP Diversity Plus: 3C Assay for Intercellular Adhesion Molecule 1 (ICAM1) Biomarker Activity (AID 2283003); details: primary human endothelial cells (HUVEC); actives raise or lower the signal
Summary of the method: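 Human vascular endothelial primary cells, 3C conditions, 24 h treatment. ICAM-1 by ELISA.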

[12] = biological target: human Retinoic Acid Receptor beta (RARb), RARB (gene 5915) (UniProt P10826); assay: ATG_RARb_TRANS: Attagene TRANS-FACTORIAL HepG2 Assay for human Retinoic Acid Receptor beta (AID 2283004; active = hit-call score of the fitted dose curve at least 0.9, where 1 is the maximum)
Sequence of human Retinoic Acid Receptor beta (RARb), RARB (gene 5915) (P10826 whole entry, looked up): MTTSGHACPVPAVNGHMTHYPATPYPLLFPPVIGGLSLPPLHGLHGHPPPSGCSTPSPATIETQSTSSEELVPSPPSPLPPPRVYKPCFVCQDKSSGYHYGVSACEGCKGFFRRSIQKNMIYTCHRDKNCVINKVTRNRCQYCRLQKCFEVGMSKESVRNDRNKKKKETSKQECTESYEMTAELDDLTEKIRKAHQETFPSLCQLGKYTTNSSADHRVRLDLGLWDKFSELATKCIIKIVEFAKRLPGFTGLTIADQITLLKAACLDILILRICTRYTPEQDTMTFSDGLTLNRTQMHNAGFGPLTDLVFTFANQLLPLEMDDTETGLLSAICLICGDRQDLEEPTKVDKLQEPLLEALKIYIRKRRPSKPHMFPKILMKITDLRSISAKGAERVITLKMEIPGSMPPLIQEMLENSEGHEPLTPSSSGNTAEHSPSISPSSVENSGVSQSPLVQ
Summary of the method: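 Transient transfection of HepG2 with multiple reporter units → chemical dosing, 24 h → total RNA isolation → RT with oligo(dT) → reporter-specific PCR, 6-FAM primer extension, HpaI digest → capillary electrophoresis. Positive direction vs DMSO control.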

[13] = BSK_3C_Proliferation: Cell Proliferation Assessment in the BioMAP Diversity Plus: 3C Assay (AID 2283006); details: primary human endothelial cells (HUVEC)
Summary of the method: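 Proliferation of human vascular endothelial primary cells after 48 h dosing, quantified as SRB-stained protein at 560 nm relative to DMSO.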

[14] = biological target: human Peroxisome Proliferator-activated Receptor alpha (PPARa), PPARA (gene 5465) (UniProt Q07869); assay: ATG_PPARa_TRANS: Attagene TRANS-FACTORIAL HepG2 Assay for human Peroxisome Proliferator-activated Receptor alpha (PPARa) (AID 2283001; active = hit-call score of the fitted dose curve at least 0.9, where 1 is the maximum)
Sequence of human Peroxisome Proliferator-activated Receptor alpha (PPARa), PPARA (gene 5465) (Q07869 whole entry, looked up, the tested form may be a part): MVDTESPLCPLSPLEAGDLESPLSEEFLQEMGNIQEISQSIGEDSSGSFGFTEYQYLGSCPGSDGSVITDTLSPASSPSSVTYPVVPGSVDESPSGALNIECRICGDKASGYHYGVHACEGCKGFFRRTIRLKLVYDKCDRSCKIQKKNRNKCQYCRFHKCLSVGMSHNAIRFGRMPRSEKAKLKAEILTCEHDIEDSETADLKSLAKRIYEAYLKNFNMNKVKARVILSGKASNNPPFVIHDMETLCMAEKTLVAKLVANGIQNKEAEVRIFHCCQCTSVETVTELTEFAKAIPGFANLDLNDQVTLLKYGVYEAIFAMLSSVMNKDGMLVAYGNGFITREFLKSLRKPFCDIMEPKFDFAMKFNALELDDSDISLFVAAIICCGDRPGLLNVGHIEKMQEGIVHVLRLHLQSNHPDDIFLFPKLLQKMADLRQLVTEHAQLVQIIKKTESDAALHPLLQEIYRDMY
Summary of the method: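 HepG2 cells transiently transfected with multiplexed GAL4-UAS reporter units and chimeric NR-Gal4 constructs were dosed for 24 h. Reporter mRNA was measured by RT-PCR with fluorescent labelling and capillary electrophoresis; gain of signal fitted against DMSO.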

[15] = biological target: human Peroxisome Proliferator-activated Receptor delta (PPARd), PPARD (gene 5467) (UniProt Q03181); assay: ATG_PPARd_TRANS: Attagene TRANS-FACTORIAL HepG2 Assay for human Peroxisome Proliferator-activated Receptor delta (PPARd) (AID 2283002; active = hit-call score of the fitted dose curve at least 0.9, where 1 is the maximum)
Sequence of human Peroxisome Proliferator-activated Receptor delta (PPARd), PPARD (gene 5467) (Q03181 whole entry, looked up, the tested form may be a part): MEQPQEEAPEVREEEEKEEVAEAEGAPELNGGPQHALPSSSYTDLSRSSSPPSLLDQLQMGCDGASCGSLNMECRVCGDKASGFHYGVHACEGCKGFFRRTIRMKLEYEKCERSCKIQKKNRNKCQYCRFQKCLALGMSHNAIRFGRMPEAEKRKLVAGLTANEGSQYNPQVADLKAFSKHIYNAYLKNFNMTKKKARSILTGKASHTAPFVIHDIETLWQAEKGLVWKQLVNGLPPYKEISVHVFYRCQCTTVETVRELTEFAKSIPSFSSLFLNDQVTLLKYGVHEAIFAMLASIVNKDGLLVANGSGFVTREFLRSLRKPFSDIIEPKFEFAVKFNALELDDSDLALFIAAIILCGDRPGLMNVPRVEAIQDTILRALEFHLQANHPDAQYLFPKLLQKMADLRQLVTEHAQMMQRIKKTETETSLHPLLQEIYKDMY
Summary of the method: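 Multiplexed trans-activation format: HepG2 liver cells expressing exogenous NR-Gal4 chimeras and GAL4-UAS reporters were exposed for 24 h. Reporter mRNA was detected by RT-PCR with capillary electrophoresis fluorescence; activity fitted as gain of signal relative to DMSO.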

[16] = biological target: Peroxisome proliferator-activated receptor gamma (Homo sapiens) (UniProt P37231); assay: ATG_PPARg_TRANS: Attagene TRANS-FACTORIAL HepG2 Assay for human Peroxisome Proliferator-activated Receptor-gamma (PPARg) (AID 2283007; active = hit-call score of the fitted dose curve at least 0.9, where 1 is the maximum)
Sequence of Peroxisome proliferator-activated receptor gamma (Homo sapiens) (P37231 whole entry, looked up): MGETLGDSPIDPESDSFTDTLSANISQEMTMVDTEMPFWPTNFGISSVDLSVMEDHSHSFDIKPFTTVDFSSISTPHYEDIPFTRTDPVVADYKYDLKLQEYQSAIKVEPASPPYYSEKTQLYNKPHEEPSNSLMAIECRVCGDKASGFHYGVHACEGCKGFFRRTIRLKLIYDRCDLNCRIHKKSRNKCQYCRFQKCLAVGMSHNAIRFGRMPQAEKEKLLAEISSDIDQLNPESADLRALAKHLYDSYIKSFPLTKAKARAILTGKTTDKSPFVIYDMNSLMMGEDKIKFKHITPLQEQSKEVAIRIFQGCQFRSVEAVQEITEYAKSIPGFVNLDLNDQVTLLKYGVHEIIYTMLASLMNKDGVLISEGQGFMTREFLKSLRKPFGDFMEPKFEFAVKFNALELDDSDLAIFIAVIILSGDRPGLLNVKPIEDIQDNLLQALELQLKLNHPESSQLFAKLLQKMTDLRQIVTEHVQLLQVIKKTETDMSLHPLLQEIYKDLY
Summary of the method: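 Human hepatoma HepG2, transient MRTU transfection, 24 h treatment. mRNA reporter signal by RT-PCR plus capillary electrophoresis, fluorescence detection; fitted for increase over DMSO negative control.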

[17] = biological target: Nuclear receptor subfamily 1 group I member 2 (Homo sapiens) (UniProt O75469); assay: ATG_PXR_TRANS: Attagene TRANS-FACTORIAL HepG2 Assay for human Pregnane X Receptor (PXR) (AID 2283008; active = hit-call score of the fitted dose curve at least 0.9, where 1 is the maximum)
Sequence of Nuclear receptor subfamily 1 group I member 2 (Homo sapiens) (O75469 whole entry, looked up, the tested form may be a part): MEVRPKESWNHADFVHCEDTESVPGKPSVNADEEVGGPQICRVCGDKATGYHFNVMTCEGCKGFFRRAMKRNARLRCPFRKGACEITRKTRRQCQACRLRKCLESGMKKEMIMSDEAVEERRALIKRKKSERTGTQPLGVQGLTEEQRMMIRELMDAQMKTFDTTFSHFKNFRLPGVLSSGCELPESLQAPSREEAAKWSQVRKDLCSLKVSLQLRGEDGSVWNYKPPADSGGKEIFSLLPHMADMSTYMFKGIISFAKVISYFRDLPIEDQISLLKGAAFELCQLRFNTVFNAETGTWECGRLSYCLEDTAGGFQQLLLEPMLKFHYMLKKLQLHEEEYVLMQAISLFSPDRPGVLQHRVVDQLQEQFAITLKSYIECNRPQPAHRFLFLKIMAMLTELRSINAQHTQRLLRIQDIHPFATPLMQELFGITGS
Summary of the method: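 Read-out is fluorescence of labelled reporter cDNA fragments separated by capillary electrophoresis after RT-PCR and HpaI digestion. Source: HepG2 cells carrying PXR-GAL4/UAS reporter constructs, treated 24 h; activity fitted upward relative to DMSO.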

[18] = biological target: human Retinoic Acid Receptor gamma (RARg), RARG (gene 5916) (UniProt P13631); assay: ATG_RARg_TRANS: Attagene TRANS-FACTORIAL HepG2 Assay for human Retinoic Acid Receptor gamma (RARg) (AID 2283009; active = hit-call score of the fitted dose curve at least 0.9, where 1 is the maximum)
Sequence of human Retinoic Acid Receptor gamma (RARg), RARG (gene 5916) (P13631 whole entry, looked up, the tested form may be a part): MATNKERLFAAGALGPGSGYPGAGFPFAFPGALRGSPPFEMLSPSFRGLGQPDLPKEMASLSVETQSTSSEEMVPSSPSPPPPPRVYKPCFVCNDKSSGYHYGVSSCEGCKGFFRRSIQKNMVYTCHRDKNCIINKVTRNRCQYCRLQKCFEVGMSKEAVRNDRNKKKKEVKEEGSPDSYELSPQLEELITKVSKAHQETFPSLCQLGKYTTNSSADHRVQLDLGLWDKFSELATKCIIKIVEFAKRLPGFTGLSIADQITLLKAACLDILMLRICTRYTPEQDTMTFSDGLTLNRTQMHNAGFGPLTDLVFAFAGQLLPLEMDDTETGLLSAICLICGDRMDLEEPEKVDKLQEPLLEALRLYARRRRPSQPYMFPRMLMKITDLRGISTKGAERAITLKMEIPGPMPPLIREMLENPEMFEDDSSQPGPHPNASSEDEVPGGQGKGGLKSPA
Summary of the method: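 HepG2, RARg-GAL4 TRANS system, 24 h exposure; reporter mRNA by RT-PCR + CE fluorescence; increase over DMSO.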

Measured: AC50

COCCOCCOC
not listed: [14] | [15] | [16] | [17] | [18]
inactive: all other assays above

Cc1ccc(C)c(O)c1C
inactive: all assays above

O=C(N[C@@H](Cc1ccccc1)[C@@H](O)C(=O)N1C[C@@H](O)[C@@H](O)C1)c1cc2cc(Cl)ccc2[nH]1
active: [5] 91.9 µM
not listed: [12] | [14] | [18]
inactive: all other assays above

Cc1ccc(N(C)C)cc1
not listed: [12] | [14] | [16] | [18]
inactive: all other assays above
